Test results published in PubChem BioAssay (NCI).
Compounds without any hit were thinned out: in the full panel of roughly 79,000, 15% have a hit. Calls of active or inactive are those of the source. Cut-off read from the data, not from the text of the source: active = growth inhibition above about 70%; inactive = the rest.

Tests used:
[1] = NCI Yeast Anticancer Drug Screen. Data for the rad52 strain (AID 147);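 note: 0% = growth of vehicle-treated control cultures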; details: S. cerevisiae rad52 mutant growth inhibition, active compounds read high
How it was run: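 Inhibition of yeast growth, referenced to vehicle controls, was the measured output for a strain with defective DNA damage repair.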

[2] = NCI Yeast Anticancer Drug Screen. Data for the wt1 strain (AID 149);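 note: 0% = growth of vehicle-treated wt1 cultures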; details: S. cerevisiae wt1 strain (SPY 50644) growth inhibition, active compounds read high
How it was run: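 Measured: growth of wt1 yeast under compound versus vehicle treatment, reported as inhibition.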

[3] = NCI Yeast Anticancer Drug Screen. Data for the rad50EPP+ strain (AID 151);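 note: 0% = growth of vehicle-treated control cultures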; details: S. cerevisiae rad50 mutant strain, active compounds read high
How it was run: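 Genetically defined yeast (rad50EPP+, DNA damage repair alteration) is grown with compound, and inhibition of growth is expressed relative to vehicle-treated controls.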

[4] = NCI Yeast Anticancer Drug Screen. Data for the mgt1 strain (AID 153); details: S. cerevisiae mgt1 mutant growth inhibition, active compounds read high
How it was run: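 In the mgt1 strain, test compounds were added and growth inhibition was determined relative to vehicle-treated controls.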

[5] = NCI Yeast Anticancer Drug Screen. Data for the mec2-1 strain (AID 157); details: S. cerevisiae mec2-1 strain, active compounds read high
How it was run: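 Each compound was tested on mec2-1 yeast, a strain altered in DNA damage repair or cell cycle control. Growth inhibition is reported relative to vehicle.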

[6] = NCI Yeast Anticancer Drug Screen. Data for the rad14 strain (AID 159);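 note: 0% = growth of vehicle-treated control cultures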; details: S. cerevisiae rad14 strain growth inhibition, active compounds read high
How it was run: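 Here, inhibition of yeast growth was measured after compound exposure, using a strain with a genetic defect in DNA damage repair and vehicle-treated cultures as the reference.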

[7] = NCI Yeast Anticancer Drug Screen. Data for the CLN2oe strain (AID 163);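 note: 0% = growth of vehicle-only control cultures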; details: S. cerevisiae CLN2oe strain, active compounds read high
How it was run: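 First, the altered yeast strain was treated with each compound; second, its growth was measured; finally, inhibition was derived by comparison with vehicle controls.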

[8] = NCI Yeast Anticancer Drug Screen. Data for the cln2 rad14 strain (AID 165);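 note: 0% = growth equal to vehicle treated cultures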; details: S. cerevisiae cln2 rad14 strain, active compounds read high
How it was run: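 Test compounds were added to cln2 rad14 yeast cultures; inhibition of growth was then determined by comparison with vehicle treatment.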

[9] = NCI Yeast Anticancer Drug Screen. Data for the bub3 strain (AID 167); details: S. cerevisiae bub3 mutant strain, active compounds read high
How it was run: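 Whole-cell yeast assay. The mutant strain was incubated with compounds, and growth inhibition was determined by comparison with vehicle-treated cells.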

[10] = NCI Yeast Anticancer Drug Screen. Data for the wt2 strain (AID 169);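 note: 0% = growth of vehicle-treated yeast cultures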; details: S. cerevisiae wt2 strain growth inhibition, active compounds read high
How it was run: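 The panel's yeast strains carry defined changes in DNA repair or cell cycle genes. Each strain is grown with compound, and growth loss is scored relative to vehicle.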

[11] = NCI Yeast Anticancer Drug Screen. Data for the mlh1 strain (AID 171);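 note: 0% = growth of vehicle-treated control cultures of the same strain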; details: S. cerevisiae mlh1 strain growth inhibition, active compounds read high
How it was run: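 Inhibition values reflect reduced yeast growth in the presence of compound, referenced to vehicle controls, using a strain chosen for its alteration in DNA repair or cell cycle control.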

[12] = NCI Yeast Anticancer Drug Screen. Data for the sgs1 strain (AID 173);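 note: 0% = growth of vehicle-only control cultures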; details: S. cerevisiae sgs1 mutant, active compounds read high
How it was run: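 Vehicle-treated cultures served as reference for growth inhibition of a yeast strain altered in DNA damage repair or cell cycle control after compound exposure.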

[13] = NCI Yeast Anticancer Drug Screen. Data for the mlh1 rad18 strain (AID 175); details: S. cerevisiae mlh1 rad18 strain growth inhibition, active compounds read high
How it was run: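 Inhibition values reflect reduced growth of mutant yeast versus vehicle-treated controls following compound exposure; the mutations affect DNA damage repair.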

[14] = NCI Yeast Anticancer Drug Screen. Data for the rad18 strain (AID 177); details: S. cerevisiae rad18 mutant growth inhibition, active compounds read high
How it was run: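 Steps: expose repair-mutant yeast to compound; measure growth; express as inhibition relative to vehicle control.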

[15] = NCI Yeast Anticancer Drug Screen. Data for the rad50 strain (AID 155);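 note: 0% = growth of vehicle-only cultures of the same strain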; details: S. cerevisiae rad50 strain growth inhibition, active compounds read high
How it was run: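 Growth of the mutant yeast was measured after compound exposure and referenced to vehicle-treated cultures.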

[16] = NCI Yeast Anticancer Drug Screen. Data for the sgs1 mgt1 strain (AID 161);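 note: 0% = growth of cultures given vehicle only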; details: S. cerevisiae sgs1 mgt1 strain, active compounds read high
How it was run: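 Test agents were incubated with a DNA-repair-mutant yeast strain. Growth was then read and compared against vehicle-treated controls.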

[17] = at 5.0 µM (retest, dose inferred, filed as 0.5)
[18] = at 50.0 µM (retest, dose inferred, filed as 5.0)

Measured: growth inhibition

CC(C)(C)C1=CC(=CC=C2C=CN(CCCCCCCCCCCO)C=C2)C=C(C(C)(C)C)C1=O
active: [1]; at 3.7 µM 95% | [1]; at 11.0 µM 99% | [1]; at 33.0 µM 98% | [1]; at 100.0 µM 98% | [2]; at 11.0 µM 99% | [2]; at 33.0 µM 99% | [2]; at 100.0 µM 99% | [3]; at 33.0 µM 82% | [3]; at 100.0 µM 95% | [4]; at 11.0 µM 99% | [4]; at 33.0 µM 100% | [4]; at 100.0 µM 99% | [5]; at 3.7 µM 99% | [5]; [17] 99% | [5]; at 11.0 µM 99% | [5]; at 33.0 µM 99% | [5]; [18] 99% | [5]; at 50.0 µM 98.7% | [5]; at 100.0 µM 98% | [6]; at 11.0 µM 99% | [6]; at 33.0 µM 99% | [6]; at 100.0 µM 98% | [7]; at 11.0 µM 99% | [7]; at 33.0 µM 98% | [7]; at 100.0 µM 97% | [8]; [17] 99% | [8]; [18] 99% | [8]; at 50.0 µM 99.2% | [9]; [17] 94% | [9]; at 11.0 µM 98% | [9]; at 33.0 µM 98% | [9]; [18] 99% | [9]; at 50.0 µM 99% | [9]; at 100.0 µM 96% | [10]; at 11.0 µM 99% | [10]; at 33.0 µM 99% | [10]; at 100.0 µM 98% | [11]; at 11.0 µM 99% | [11]; at 33.0 µM 99% | [11]; at 100.0 µM 98% | [12]; at 3.7 µM 84% | [12]; at 11.0 µM 99% | [12]; at 33.0 µM 99% | [12]; at 100.0 µM 98% | [13]; [17] 98% | [13]; [18] 99% | [13]; at 50.0 µM 99.5% | [14]; at 11.0 µM 99% | [14]; at 33.0 µM 98% | [14]; at 100.0 µM 97%
inactive: [1]; at 1.2 µM -1% | [2]; at 1.2 µM -6% | [2]; at 3.7 µM 46% | [3]; at 1.2 µM -3% | [3]; at 3.7 µM -3% | [3]; at 11.0 µM -2% | [4]; at 1.2 µM -4% | [4]; at 3.7 µM -4% | [5]; at 1.2 µM -3% | [6]; at 1.2 µM -4% | [6]; at 3.7 µM 23% | [7]; at 1.2 µM -8% | [7]; at 3.7 µM 10% | [9]; at 1.2 µM -2% | [9]; at 3.7 µM 57% | [10]; at 1.2 µM -4% | [10]; at 3.7 µM 4% | [11]; at 1.2 µM -3% | [11]; at 3.7 µM 0% | [12]; at 1.2 µM -3% | [14]; at 1.2 µM -4% | [14]; at 3.7 µM 68%

OC1(c2ccccc2)CCCc2ccc(Cl)cc21 (stereo not given)
inactive: [1]; at 1.2 µM 1% | [1]; at 3.7 µM 2% | [1]; at 11.0 µM 0% | [1]; at 33.0 µM 42% | [2]; at 1.2 µM -1% | [2]; at 3.7 µM -2% | [2]; at 11.0 µM -8% | [2]; at 33.0 µM -4% | [3]; at 1.2 µM 3% | [3]; at 3.7 µM 7% | [3]; at 11.0 µM 13% | [3]; at 33.0 µM 20% | [4]; at 1.2 µM -10% | [4]; at 3.7 µM -15% | [4]; at 11.0 µM -2% | [4]; at 33.0 µM 5% | [15]; at 1.2 µM -3% | [15]; at 3.7 µM 1% | [15]; [17] 10% | [15]; at 11.0 µM -2% | [15]; at 33.0 µM 50% | [15]; [18] 28% | [15]; at 50.0 µM 57.2% | [5]; at 1.2 µM 2% | [5]; at 3.7 µM 5% | [5]; [17] 1% | [5]; at 11.0 µM 0% | [5]; at 33.0 µM 31% | [5]; [18] 11% | [5]; at 50.0 µM 50.2% | [16]; [17] -3% | [16]; [18] 4% | [16]; at 50.0 µM 56.2% | [7]; at 1.2 µM 1% | [7]; at 3.7 µM 0% | [7]; at 11.0 µM -17% | [7]; at 33.0 µM 20% | [8]; [17] 3% | [8]; [18] 13% | [8]; at 50.0 µM 11.1% | [9]; at 1.2 µM -2% | [9]; at 3.7 µM -10% | [9]; [17] -3% | [9]; at 11.0 µM -14% | [9]; at 33.0 µM -17% | [9]; [18] -13% | [9]; at 50.0 µM -16.4% | [10]; at 1.2 µM 0% | [10]; at 3.7 µM -2% | [10]; at 11.0 µM -7% | [10]; at 33.0 µM 7% | [11]; at 1.2 µM 1% | [11]; at 3.7 µM 3% | [11]; at 11.0 µM 0% | [11]; at 33.0 µM 30% | [12]; at 1.2 µM 0% | [12]; at 3.7 µM 0% | [12]; at 11.0 µM 0% | [12]; at 33.0 µM 33% | [13]; [17] 0% | [13]; [18] 39% | [13]; at 50.0 µM 53.8% | [14]; at 1.2 µM 0% | [14]; at 3.7 µM 4% | [14]; at 11.0 µM 3% | [14]; at 33.0 µM 40%
active: [1]; at 100.0 µM 99% | [2]; at 100.0 µM 98% | [3]; at 100.0 µM 74% | [4]; at 100.0 µM 99% | [15]; at 100.0 µM 99% | [5]; at 100.0 µM 99% | [7]; at 100.0 µM 99% | [9]; at 100.0 µM 98% | [10]; at 100.0 µM 99% | [11]; at 100.0 µM 99% | [12]; at 100.0 µM 99% | [14]; at 100.0 µM 99%
